Results reported in PubChem BioAssay (NCI).
The panel holds about 83,000 compounds, 20% with a hit somewhere; the sample as a whole holds those more often.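 Treatment: one concentration, 48 hours, 96-well format. Scoring: percent growth, with anything below 10 considered active.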 A number with no mark means an inactive call. The source made the active and inactive calls.

Test system: HL-60(TB) leukemia
Test: NCI-60 one-dose screen, 48 h (100 = growth as untreated, 0 = no growth, -100 = all killed)
Conditions: 10 µM unless noted

How did the growth turn out when `COc1cc(C(=O)c2cc(C(C)=O)c3cccc(C)n23)cc(OC)c1OC` was run?
The growth was 10.7%.

How did the growth turn out when `NC(N)=Nc1ccc(Nc2cccc(Nc3ccc(Cl)c(C(F)(F)F)c3)c2)cn1` was run?
The growth was -40.5% (active).

For `CC1OC(O[C@@H]2C(O)C(CO)OC(O[C@H]3COC(O[C@H]4CC[C@]5(C)[C@H]6CC[C@]78OC[C@@]9(CC[C@](C)(C=O)C[C@H]97)[C@H](O)C[C@@]8(C)[C@]6(C)CC[C@H]5C4(C)C)[C@@H](OC4OC(CO)[C@@H](O)[C@@H](O)[C@@H]4O)[C@@H]3O)[C@H]2OC2OC[C@@H](O)[C@@H](O)[C@@H]2O)[C@@H](O)[C@@H](O)[C@H]1O` (some centres not stated), which growth is on record?
The growth was -60.5% (active).

With `O=C(N/N=C/c1ccc(Cl)s1)c1[nH]c2ccc(Br)cc2c1-c1ccccc1` as the molecule, how does the growth read?
The growth was -44.1% (active).

With `C=C(C)[C@@H]1CC[C@]2(COS(C)(=O)=O)CC[C@]3(C)[C@H](CC[C@@H]4[C@@]5(C)CCCNC(C)(C)[C@@H]5CC[C@]43C)[C@@H]12` as the molecule, how does the growth read?
The growth was 34.1%.

Which growth does the source give for `Nc1nc(N)c2c(n1)NC(c1ccc(Cl)cc1)CC(c1ccc(Nc3nc(NCCO)nc(Nc4ccc(Cl)cc4)n3)cc1)=N2` (configuration not stated) here?
Its growth is 9.81% (active).

How did the growth turn out when `CC(Nc1c(C#N)cnc2ccc(-c3cncc(O)c3)cc12)c1ccccc1` (configuration not stated) was run?
The growth was 3.91% (active).

`COc1cccc2c1CN(C(=O)c1ccc(O)c(C(=O)N3Cc4ccc(OCCC[P+](c5ccccc5)(c5ccccc5)c5ccccc5)cc4C3)c1)C2` was tested. Which growth did it give?
The growth was 41.3%.

How did the growth turn out when `O=C(NNc1nc2cc(F)c(F)cc2n2cccc12)c1cnccn1` was run?
The growth was 3.67% (active).

For `COC(=O)c1ccc(NC2=C/C(=N/S(=O)(=O)c3ccc(C(=O)O)cc3)c3ccccc3C2=O)cc1`, which growth is on record?
The growth was -15.9% (active).

For `O=C1Nc2ccc(F)cc2/C1=C\C(=O)c1ccc(NS(=O)(=O)c2ccccc2)cc1`, which growth is on record?
The growth was 33.1%.

How did the growth turn out when `NC(N)=Nc1ccc(Oc2cccc(NC(N)=Nc3ccc(I)cc3F)c2)cn1` was run?
Its growth is 39.3%.

`CCN1C(=O)N(CC)C2SC(N/N=C/c3ccc(F)cc3)=NC21` (configuration not stated) was tested. Which growth did it give?
Its growth is 2.85% (active).

How did the growth turn out when `COc1ccc(OC)c(-c2nc(SCC(=O)c3ccc(Br)cc3)nc(Nc3ccc(S(N)(=O)=O)cc3)c2C#N)c1` was run?
The growth was 25.9%.

`COc1c(N2CC3CCCNC3C2)c(F)cc2c(=O)c(C(=O)N/N=C/c3ccc(N(C)C)cc3)cn(C3CC3)c12` (configuration not stated) was tested. Which growth did it give?
Its growth is 78.5%.

Which growth does the source give for `CC1(C)CC[C@]2(C(=O)O)CC[C@]3(C)C(=CC[C@@H]4[C@@]5(C)CC[C@H](NOCCCN)C(C)(C)[C@@H]5CC[C@]43C)[C@@H]2C1` here?
The growth was 20.2%.

With `Clc1ccc(Cc2nnc3sc(-c4cccnc4)nn23)cc1` as the molecule, how does the growth read?
The growth was 97.2%.

For `O=C(CSc1nnc(-c2ccc(Cl)cc2)n1-c1ccccc1)Nc1cccc(F)c1`, which growth is on record?
The growth was 71.7%.

For `COc1c([C@@H](CC(C)C)OC(C)=O)ccc2c1C(=O)OCc1cc(C)cc(O)c1O2`, which growth is on record?
The growth was 63.7%.

With `C=C1C(=O)O[C@@H]2C[C@@H](C)CCC(=O)[C@](C)(OC(C)=O)C[C@H](OC(=O)/C(C)=C\C)[C@@H]12` as the molecule, how does the growth read?
The growth was 26.4%.

How did the growth turn out when `Fc1ccc(-c2cc3nc(C(Cl)Cl)nc(-c4ccco4)n3n2)cc1` was run?
Its growth is -42.7% (active).

How did the growth turn out when `COc1cc(/C=N/n2cnc3oc(-c4ccccc4)cc3c2=N)cc(CN2CCCC2)c1O` was run?
The growth was 64.9%.

For `COc1ccc(-c2nn3c(-c4ccccc4F)nnc3s2)cc1`, which growth is on record?
The growth was 47.7%.

`O=C1[C@@H]2Cc3c([nH]c4ccccc34)[C@H](c3c(Cl)cccc3Cl)N2C(=O)CN1C1CCN(Cc2c(F)cccc2F)CC1` was tested. Which growth did it give?
Its growth is 109%.

How did the growth turn out when `C#C[C@]1(O)CC[C@H]2[C@@H]3CC=C4c5sc(N(C)c6ccccc6)nc5CC[C@]4(C)[C@H]3CC[C@@]21C` was run?
The growth was 61.8%.

For `O=C(CN1CCOCC1)NNc1ncnc2ccccc12`, which growth is on record?
Its growth is 53%.

How did the growth turn out when `Cn1c(SC(C(=O)Nc2ccc(F)cc2)c2ccccc2)nc2ccccc2c1=O` (configuration not stated) was run?
The growth was 103%.

For `CC(=O)c1ccc(Nc2nc(SCC(C)C)nc(-c3ccccc3)c2C#N)cc1`, which growth is on record?
The growth was 101%.

For `O=S(=O)(NCCCNc1nccc(-c2[nH]c(-c3ccccc3)nc2-c2ccc(F)c(O)c2)n1)c1ccc(C(F)(F)F)cc1`, which growth is on record?
Its growth is -3% (active).

`O=C(CN1C(=O)CSC1=O)Nc1ccc(C(=O)/C=C/c2cc3ccccc3nc2Cl)cc1` was tested. Which growth did it give?
Its growth is 71.9%.

With `C#CCn1cccc1CNc1ccc(OC)cc1` as the molecule, how does the growth read?
Its growth is -63.1% (active).

Which growth does the source give for `Cc1ccc2sc3c(c2c1)OC(N)=C(C#N)C3c1cccc(F)c1` (configuration not stated) here?
The growth was -0.493% (active).
